The whole screen tested about 290,000 compounds, of which about 3,000 (1%) were called active. The sample holds actives, similar compounds and a random draw of the others, so the mix is not that of the screen. Unmarked numbers belong to inactive results. Rule as the data show it: active = inhibition mostly above about 36% (no sharp cut-off); inactive = mostly below about 34%.

The nature of the assay: inhibition of NOD1-driven NF-kB reporter – cell-based, luminescence, uHTS, primary screen (AID 1578).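 Also: HEK-293T reporter cells stimulated with the NOD1 agonist gamma-tri-DAP.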 The following applies: NOD1-driven NF-kB luciferase reporter cells, at 4 µM, stronger effect = higher value. (A reporter such as luciferase makes a cellular process visible.)
With `CCC(C)(C)NC(=O)c1cc(S(=O)(=O)N2CCc3ccccc32)cn1C`, the inhibition – broadly, the change of the read-out against control, counted positive when it falls – is 14.8%. The value for `Nc1ccccc1C#CCCCCO` was -18.4%; that for `CN1CCN(C(=O)/C(=C/c2ccccc2F)NC(=O)c2ccccc2)CC1` was -17.7%. Take `Cc1nn(C(=O)c2ccco2)c(C)c1Sc1ccc([N+](=O)[O-])cc1`: the inhibition is -7.1%. The result for `CCCCN(C)S(=O)(=O)c1cc2c3c(c1)CCC(=O)N3CCC2` reads -4.1%; that for `Brc1ccc(-c2nc(-c3ccncc3)no2)cc1`, -20.7%. Consider `CCOC(=O)C1=C(C)N(c2ccccc2)C(=O)NC1c1cccc([N+](=O)[O-])c1` (stereo not drawn), for which the inhibition is -25.4%. The result for `COc1ccc(O)c(C2(O)C(=O)c3ccccc3C2=O)c1` reads 0.1%; that for `COc1ccc(CCNC(=O)c2ccc3c(c2)N(Cc2ccc(F)cc2)CCS3)cc1OC`, -34.1%. As for `CC(C)[N+]1=C2C=CC=CC=C2SC12C([N+](=O)[O-])=CC(=[N+]([O-])[O-])C=C2[N+](=O)[O-]` (stereo not drawn), the inhibition was -8.1%. The result for `Cc1c(C#N)c(NC(=O)CCl)n(Cc2ccc(F)cc2)c1C` reads 94.1% (active); that for `Cc1ccccc1-c1cn(-c2ccccc2)c(=S)[nH]1`, -24.2%.

As for `Cc1nn(C)cc1/C=N\NC(=O)Cc1ccc([N+](=O)[O-])cc1`, the inhibition was -27.7%. The result for `Cc1ccccc1CC(=O)N1CC(C)OC(C)C1` (stereo not drawn) reads -15.5%. As to `CCOc1ccccc1N(CC(=O)NCc1ccco1)C(=O)CCC(=O)Nc1nccs1`, the inhibition is -30.2%. The value for `COC(=O)c1ccc(Sc2nnnn2-c2ccccc2)c([N+](=O)[O-])c1` was 48.6%; that for `CCOC(=O)c1sc(NC(=O)c2cccc(S(=O)(=O)N3c4ccccc4CC3C)c2)cc1C` (stereo not drawn) was 6.7%. The result for `COc1ccc(C(=O)OC(COc2ccccc2)Cn2ccnc2)cc1` (stereo not drawn) reads 2.7%; that for `COc1cc(C(=O)NC(=S)N(C)Cc2ccccc2)cc(OC)c1OC`, -14.8%; that for `CC1(c2cc([N+](=O)[O-])cc([N+](=O)[O-])c2)CC(C)(C)N(C(=O)c2ccccc2)c2ccccc21` (stereo not drawn), 4.5%. For the compound `COc1ccc(-c2ncccc2OC(=O)C23CC4CC(CC(C4)C2)C3)cc1OC`, the inhibition was -13.7%. On to `O=C(C1=C(O)C(=O)N(c2nccs2)C1c1ccccc1)c1cc2ccccc2o1` (stereo not drawn), for which the inhibition is -8.9%. The result for `N#Cc1c(C(F)(F)F)cc(-c2ccc(Cl)cc2)[nH]c1=O` reads 54.2% (active). The value for `O=C(c1ccccc1)C1CCN(c2ncccc2[N+](=O)[O-])CC1` was -8.7%. As to `COc1ccc(Oc2nccc(OC)c2C#N)cc1`, the inhibition is -18.4%. As to `C=C1C(=O)O[C@H]2C[C@]3(C)C([C@@H](OC(=O)/C(C)=C/C)[C@H]12)[C@](C)(O)CC[C@H]3O` (stereo partly drawn), the inhibition is 13.6%.

For `CCOC(=O)CNc1cccc(C(F)(F)F)c1`, the inhibition was -35.5%. For `COc1ccc(C(=O)N(C)Cc2ccccc2)cc1Br`, the inhibition is -39.1%. The value for `Cc1nc(N/N=C/c2ccccn2)sc1C` was 91% (active); that for `Oc1[nH]c(=S)sc1/C=C1\C(c2ccccc2)=Nc2ccccc21` was 72.5% (active); that for `O=C1CN(/N=C/c2ccc([N+](=O)[O-])o2)C(=O)N1` was -4.5%. The result for `CN(C)S(=O)(=O)c1ccc(-c2csc(N/N=C/c3ccc(O)cc3)n2)cc1` reads 12.3%; that for `CCc1ccc(CNc2ccc3c(c2)ncn3CC)cc1`, -16.7%. The value for `COc1ccc(C(=O)C2CCCN(Cc3ccc4nonc4c3)C2)c(OC)c1` (stereo not drawn) was -21.3%; that for `COc1cc(CN2CCCN(C)CC2)cc([N+](=O)[O-])c1O` was -23.1%.

In the case of `Cc1ccc(S(=O)(=O)N(C)C)cc1NC(=O)CN1C(=O)NC2(CCCCCC2)C1=O`, the inhibition was -38.1%. The value for `O=S(=O)(N/N=C\c1c(F)cccc1Cl)c1ccc(Cl)cc1` was -0.4%. The result for `O=C(NN1CCOCC1)c1ccc(Cl)cc1[N+](=O)[O-]` reads -11.4%.

Regarding `CCN(CC(=O)NC1CCS(=O)(=O)C1)S(=O)(=O)c1ccc(F)cc1` (stereo not drawn), the inhibition is 25.9%. The value for `CCn1c(O)c(N=Nc2ccc3ccccc3n2)c2ccccc21` was -7.9%; that for `OCCN1CCN(c2ncnc3sc(-c4ccccc4)cc23)CC1` was -0.1%. The value for `COc1ccc(S(=O)Cc2ccc(C(=O)NCc3cccc(OC)c3)o2)cc1` (stereo not drawn) was -16.8%. `COc1ccccc1-c1nc(C#N)c(N2CCN(Cc3ccccc3)CC2)o1`: the inhibition is 13.8%. The value for `CCOC(=O)N1CCN(C(=O)Cn2nc(C)c3sc4ccccc4c3c2=O)CC1` was 53.1% (active); that for `CCn1ncc(Br)c1C(=O)NC1CCCCCCC1` was -9%. The value for `CCc1ccnc(NC(=O)NS(=O)(=O)c2ccc(C)cc2)c1` was -11.9%; that for `O=C(Nn1cc(C(=O)Nc2ccc(F)cc2F)c2ccccc2c1=O)c1cnccn1` was -21.1%; that for `c1ccc2c(c1)N1CCCN=C1N2CCN1CCCCC1` was -32.5%. The result for `COc1ccc(NC(=O)CN(C)C(=O)c2ccc3c(c2)S(=O)(=O)N=C2CCCCCN23)cc1` reads -22%; that for `N#C/C(=C\c1cccc([N+](=O)[O-])c1)C(=O)NCC1CCCO1` (stereo not drawn), -21%; that for `CCOc1cc2c(cc1OC)C(c1cccc([N+](=O)[O-])c1)NCC2` (stereo not drawn), -31.3%.

With `Cc1ccc(NCc2cccnc2)c(Br)c1`, the inhibition is -14.3%. The result for `CN(C)CCCNc1ncnc2scc(-c3ccccc3)c12` reads -40.3%. The result for `COc1cccc(CNC(=O)Cc2ccc(Br)cc2)c1` reads -16.7%; that for `COc1cccc(COc2ccccc2C2Nc3ccc(Br)cc3C(=O)N2NC(=O)c2ccncc2)c1` (stereo not drawn), 9.7%; that for `CCC/C(O)=C1\C(=O)CCCC1=NCCc1c(C)[nH]c2ccc(OC)cc12`, 65.4% (active).

Consider `COc1cccc(-n2c(SCC#N)nnc2-c2cnccn2)c1`, for which the inhibition is 5.2%.

For `COCCn1c(C)cc(C(=O)CSc2nc3ccccc3s2)c1C`, the inhibition was 54%. The value for `CC(c1ccccc1)c1nnc(NC(=O)c2ccc3c(c2)OCO3)s1` (stereo not drawn) was 5.6%; that for `Cc1cccc2nc(CSc3ncccc3C(=O)O)cn12` was -32.8%; that for `Cc1ccc(O)c(Nc2c3ccccc3nc3ccccc23)c1` was 12.5%. As for `COc1ccc(C(=O)O/N=C(\N)c2ccccn2)cc1`, the inhibition was 84.1% (active). The result for `COc1ccc(S(=O)(=O)Nc2c(NC3CCCCC3)c3ccccc3oc2=O)cc1OC` reads -7.5%; that for `COc1ccc(CCNc2oc(Cc3ccccc3)nc2C#N)cc1OC`, 25.6%; that for `CN(CCO)c1cnccn1`, -22.7%. The result for `CC(C)n1c(CN(C)c2ccccc2)nc2ccccc21` reads -18.1%; that for `CCOc1ccc(NS(=O)(=O)c2ccc(C(=O)N(CC)CC(=O)NCc3cccs3)cc2)cc1`, -1.7%; that for `CCCNS(=O)(=O)c1ccc(CCC(=O)Nc2cc(Cl)ccc2Oc2ccccc2)cc1`, 79.1% (active). The result for `CCC(C)NC(=O)CN(c1ccc(OC)cc1)S(=O)(=O)c1ccccc1` (stereo not drawn) reads -38.9%; that for `Cc1cccc2c1CC(C)(C)N=C2C1=C(O)CCCC1=O`, -19.9%. As for `Cc1ccc(CNC(=O)CNS(=O)(=O)c2cccc3nsnc23)cc1`, the inhibition was -18.7%. Regarding `Clc1ccc(COn2c(-c3ccc(Cl)cc3)nc3ccccc32)cc1`, the inhibition is -31.8%. With `Cc1[nH]n2c(=O)cc(C(C)(C)C)nc2c1-c1ccccc1`, the inhibition was 85.3% (active). The value for `Oc1c(Br)cc(Br)cc1C=NCc1ccccc1` was -5.4%; that for `CCCCNC(=S)N/N=C1\C(=O)c2cccc3cccc1c23` was -56.3%; that for `COc1ccc(CNC(=O)CC(C)CC2=NS(=O)(=O)c3ccccc3N2)cc1` (stereo not drawn) was -5.1%. The result for `CC(C)Oc1cccc(C(=O)C2CCCN(Cc3ccc4nonc4c3)C2)c1` (stereo not drawn) reads 55.2% (active); that for `CCCCn1c(CCC(=O)O)nc2c1c(=O)[nH]c(=O)n2CCC`, -15.7%. The value for `CC(=O)N1CCc2cc(S(=O)(=O)Nc3cccc(C(F)(F)F)c3)ccc21` was 30.6%. As to `CC(NC(=O)c1ccccc1Cl)C1CC2CCC1C2` (stereo not drawn), the inhibition is -16.6%. The result for `COc1cccc(OC)c1C(=O)Nc1cc(C)nn1-c1nc2ccccc2[nH]1` reads -24.9%; that for `Cc1cc(C)c(C#N)c(SCc2cc3c(cc2Cl)OCO3)n1`, 26.9%. The value for `Cc1ccc2c(c1)C1CN(C)CCC1N2C(=S)NC(=O)c1ccc(Br)cc1` (stereo not drawn) was 61.2% (active).

Consider `CC1=CC(=O)C(C(C)C)=C/C1=N/OS(=O)(=O)c1ccccc1`, for which the inhibition was -5.3%. `CC(Cl)C(=O)c1c[nH]c2ccccc12` (stereo not drawn): the inhibition was -10.4%. As for `CCCCN(C)C1CCN(C(=S)Nc2ccc(OC)cc2)CC1`, the inhibition is -31.8%. The result for `O=C(N/N=C/c1ccc([N+](=O)[O-])o1)c1cc2c(ccc3ccccc32)o1` reads 41.1%. The result for `Cc1ccccc1OCC(=O)N/N=C/c1ccc(N2CCOCC2)o1` reads -23.5%.

Consider `Cc1ccc2c(c1)C(c1ccc(F)cc1)N(C(=O)c1ccc(S(=O)(=O)N(C)C)cc1)CC(=O)N2` (stereo not drawn), for which the inhibition is 3.7%. Take `COc1cc2ccccc2cc1C(=O)Nc1ccc(N2CCN(C(=O)C(C)C)CC2)cc1`: the inhibition was 17.8%. With `CCOC(=O)c1cnc2ccc(OCC)cc2c1NCCN1CCOCC1`, the inhibition was -21.5%. In the case of `COc1cc(/C=C/C(=O)N2CCOCC2)ccc1OCc1ccccc1`, the inhibition is -102%. Consider `Cc1ccc2[nH]c(C)c(/C=C/c3cc[n+](C)cc3)c2c1`, for which the inhibition is 5.6%.
